In PubChem BioAssay AID1159580 (chemical genetic matrix, 2015):
In all, about 5,500 compounds went through this assay and about 2,000 (36%) were called active. Roughly 18% stayed inconclusive and do not appear here. Cut-off read from the data, not from the text of the source: active = normalized growth mostly below about 0.91 (no sharp cut-off); inconclusive = no clear call, values can overlap the other calls; inactive = mostly above about 0.92. The list shows a part of the results.

Experiment: chemical genetic growth profiling, strain panel (AID 1159580);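 note: tested at 20 µM; growth read once vehicle control cultures reached saturation at 30 °C; 1 = growth at the plate median or of vehicle wells; lower values mean less growth of the strain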
Conditions: S. cerevisiae deletion strains, growth OD

Measured: normalized growth

C=CCCCCCCCCCCCC(O)CC(O)CO (centres undefined)
inactive: locus YAL013W, strain DEP1, stronger effect = lower value 0.952 | locus YAL021C, strain ccr4, stronger effect = lower value 0.987 | locus YAL026C, strain drs2, stronger effect = lower value 1.01 | locus YAL030W, strain snc1, stronger effect = lower value 1 | locus YBL061C, strain skt5, stronger effect = lower value 1 | locus YBR009C, strain hhf1, stronger effect = lower value 1 | locus YBR023C, strain chs3, stronger effect = lower value 1 | locus YBR171W, strain sec66, stronger effect = lower value 0.986 | locus YBR229C, strain ROT2, stronger effect = lower value 0.974 | locus YBR231C, strain swc5, stronger effect = lower value 0.997 | locus YBR279W, strain paf1, stronger effect = lower value 0.981 | locus YCL011C, strain gbp2, stronger effect = lower value 0.992 | locus YCL016C, strain dcc1, stronger effect = lower value 0.987 | locus YCL029C, strain bik1, stronger effect = lower value 0.968 | locus YCL061C, strain MRC1, stronger effect = lower value 0.985 | locus YCL069W, strain vba3, stronger effect = lower value 0.991 | locus YCR088W, strain abp1, stronger effect = lower value 0.99 | locus YDL005C, strain med2, stronger effect = lower value 0.987 | locus YDL040C, strain nat1, stronger effect = lower value 0.998 | locus YDL074C, strain BRE1, stronger effect = lower value 0.82 | locus YDL101C, strain DUN1, stronger effect = lower value 0.949 | locus YDL134C, strain PPH21, stronger effect = lower value 0.951 | locus YDL185W, strain tfp1, stronger effect = lower value 0.989 | locus YDL192W, strain arf1, stronger effect = lower value 0.921 | locus YDR001C, strain nth1, stronger effect = lower value 0.987 | locus YDR069C, strain doa4, stronger effect = lower value 1.01 | locus YDR137W, strain rgp1, stronger effect = lower value 1.01 | locus YDR150W, strain NUM1, stronger effect = lower value 0.992 | locus YDR159W, strain sac3, stronger effect = lower value 0.99 | locus YDR162C, strain NBP2, stronger effect = lower value 0.948 | locus YDR195W, strain ref2 1.01 | locus YDR297W, strain sur2, stronger effect = lower value 0.996 | locus YDR334W, strain swr1, stronger effect = lower value 1 | locus YDR335W, strain msn5, stronger effect = lower value 0.998 | locus YDR388W, stronger effect = lower value 0.98 | locus YDR392W, strain spt3, stronger effect = lower value 0.918 | locus YEL003W, strain gim4, stronger effect = lower value 0.993 | locus YEL037C, strain rad23, stronger effect = lower value 1.01 | locus YEL061C, strain CIN8 (second series), stronger effect = lower value 0.994 | locus YEL061C, strain CIN8, stronger effect = lower value 0.962 | locus YER015W, strain faa2, stronger effect = lower value 0.99 | locus YER016W, strain bim1, stronger effect = lower value 0.997 | locus YER110C, stronger effect = lower value 0.969 | locus YER111C, strain swi4, stronger effect = lower value 0.991 | locus YER155C, strain BEM2 (second series), stronger effect = lower value 0.986 | locus YER155C, strain BEM2, stronger effect = lower value 0.97 | locus YFR010W, strain ubp6, stronger effect = lower value 1 | locus YGL078C, strain dbp3, stronger effect = lower value 0.967 | locus YGL167C, strain pmr1, stronger effect = lower value 0.998 | locus YGL173C, strain kem1, stronger effect = lower value 0.996 | locus YGL227W, strain vid30, stronger effect = lower value 0.981 | locus YGL240W, strain doc1, stronger effect = lower value 0.993 | locus YGL248W, strain PDE1, stronger effect = lower value 0.927 | locus YGL253W, strain hxk2, stronger effect = lower value 1 | locus YGR229C, strain SMI1, stronger effect = lower value 0.947 | locus YGR252W, strain gcn5, stronger effect = lower value 0.785 | locus YHR013C, strain ard1, stronger effect = lower value 0.966 | locus YHR027C, strain rpn1, stronger effect = lower value 0.995 | locus YHR030C, strain SLT2, stronger effect = lower value 0.974 | locus YHR094C, strain hxt1, stronger effect = lower value 0.985 | locus YHR142W, strain chs7, stronger effect = lower value 1.01 | locus YHR200W, strain rpn10, stronger effect = lower value 0.961 | locus YIL073C, strain SPO22, stronger effect = lower value 0.992 | locus YIL125W, strain kgd1, stronger effect = lower value 0.977 | locus YIR030C, strain dcg1, stronger effect = lower value 0.942 | locus YJL092W, strain hpr5, stronger effect = lower value 0.992 | locus YJL095W, strain BCK1 (second series), stronger effect = lower value 0.99 | locus YJL095W, strain BCK1, stronger effect = lower value 0.937 | locus YJL115W, strain asf1, stronger effect = lower value 0.993 | locus YJL129C, strain trk1, stronger effect = lower value 0.985 | locus YJL134W, strain LCB3, stronger effect = lower value 0.995 | locus YJL154C, strain vps35, stronger effect = lower value 0.987 | locus YJL164C, strain tpk1, stronger effect = lower value 0.997 | locus YJL166W, strain qcr8, stronger effect = lower value 0.99 | locus YJL168C, strain set2, stronger effect = lower value 0.974 | locus YJL187C, strain SWE1 (second series), stronger effect = lower value 0.913 | locus YJL187C, strain SWE1, stronger effect = lower value 0.996
active: locus YBR021W, strain FUR4, stronger effect = lower value 0.751 | locus YDL035C, strain GPR1, stronger effect = lower value 0.822 | locus YDR101C, strain arx1, stronger effect = lower value 0.899 | locus YDR318W, strain mcm21, stronger effect = lower value 0.872 | locus YDR502C, strain sam2, stronger effect = lower value 0.912 | locus YER167W, strain BCK2, stronger effect = lower value 0.872 | locus YGL086W, strain mad1, stronger effect = lower value 0.875 | locus YGR078C, strain PAC10, stronger effect = lower value 0.832 | locus YGR135W, strain pre9, stronger effect = lower value 0.887 | locus YHR079C, strain IRE1 (second series), stronger effect = lower value 0.883 | locus YHR129C, strain ARP1, stronger effect = lower value 0.903 | locus YIL066C, strain RNR3, stronger effect = lower value 0.784
